Data: PubChem BioAssay (NCI)
This is part of a sample that, as a whole, favours compounds with a hit. Of some 83,000 tested, about 20% had one in any assay.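 For each line, cells grew in 96-well plates with the test compound present at a single concentration for 48 hours.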 Values without a mark were called inactive. Active and inactive are the calls of the source. How the source made its calls: active means growth percent below 10; inactive means the rest.

Columns and labels:
Experiment in all cases: NCI-60 one-dose screen, 48 h (100 = growth as untreated, 0 = no growth, -100 = all killed)
Conditions in all cases: 10 µM unless noted
T-47D breast = tested on: T-47D breast
BT-549 breast = tested on: BT-549 breast
MDA-MB-435 melanoma = tested on: MDA-MB-435 melanoma
SW-620 colon = tested on: SW-620 colon
MCF7 breast = tested on: MCF7 breast
HCT-116 colon = tested on: HCT-116 colon
HCC-2998 colon = tested on: HCC-2998 colon
KM12 colon = tested on: KM12 colon

Row | Compound | growth (T-47D breast) | growth (BT-549 breast) | growth (MDA-MB-435 melanoma) | growth (SW-620 colon) | growth (MCF7 breast) | growth (HCT-116 colon) | growth (HCC-2998 colon) | growth (KM12 colon)
1 | C#CC#CC#CC#CC#CC#CC#CC#CCC1OC[C@H](COC(=O)O[C@@H](C(=O)O[C@H]2C[C@@]3(O)[C@@H](OC(=O)c4ccccc4)[C@@H]4[C@]5(OC(C)=O)CO[C@@H]5C[C@H](O)[C@@]4(C)C(=O)[C@H](OC(C)=O)C(=C2C)C3(C)C)[C@@H](NC(=O)c2ccccc2)c2ccccc2)O1 (stereo partly drawn) | 41.3% | 26.4% | -48% (active) | 27.7% | 25% | 14.2% | 10.4% | 10.8%
2 | CCN(CC)CCN1C(=O)c2c(c(C)c3c(oc4ccc(O)cc43)c2C)C1=O | 0.129% (active) | 105% | 76.9% | 2.51% (active) | 4.29% (active) | -62.6% (active) | 23.5% | 32.3%
3 | Nc1[nH]c(=S)nc2oc(-c3ccccc3)c(-c3ccccc3)c12 | 96.8% | 106% | 104% | 106% | 96.6% | 101% | 110% | 98.9%
4 | Cc1nc2c(c(=O)[nH]1)C(c1ccccc1)c1ccc3ccccc3c1O2 (stereo not drawn) | 39.1% | 34.1% | -16.2% (active) | 20.9% | 11.4% | 21.3% | 56.6% | 26.2%
5 | CC1(C)CC[C@]2(CO)CC[C@]3(C)[C@H](CC[C@@H]4[C@@]5(C)CCCNC(C)(C)[C@@H]5CC[C@]43C)[C@H]2[C@H]1O | 88.8% | 89.3% | 82.7% | 54.2% | 55.2% | 50.2% | 38.2% | 77.9%
6 | O=C(NC(Cc1nnc2n(Cc3ccccc3)c(=O)c3c4c(sc3n12)CCCC4)c1ccccc1)c1ccccc1 (stereo not drawn) | 102% | 100% | 105% | 101% | 97.9% | 81.4% | 108% | 108%
7 | COc1ccc(/C=C/C(=O)c2cc(OC)c(OC)c(OC)c2)cc1OCC(=O)Nc1nc2ccc(OC(F)(F)F)cc2s1 | 24.3% | 25.7% | -51.3% (active) | 6.16% (active) | 4.06% (active) | -75.5% (active) | 90.6% | -14.3% (active)
8 | O=C(Nc1ccccc1N1CCCC1=O)c1oc2ccc(F)cc2c1-c1cnn(-c2ccccc2)c1 | 35.4% [50 µM] | 56.7% [50 µM] | 62.2% [50 µM] | 75.4% [50 µM] | 43.8% [50 µM] | 23.8% [50 µM] | 90.5% [50 µM] | 47.4% [50 µM]
9 | O=C1Nc2ccccc2C1(c1c[nH]c2ccccc12)c1c[nH]c2ccccc12 | -21.2% (active) | -17.7% (active) | 85% | 77% | -1.78% (active) | 36.6% | 26.4% | 11.9%
10 | CCCn1cnc2c(c1=N)C(c1ccc(F)cc1)c1sc3c(F)cccc3c1O2 (stereo not drawn) | 53.9% | 63.9% | -35.6% (active) | 25.1% | 15.1% | 36.3% | 76.9% | 36.1%
11 | CCOC(=O)C(=Cc1ccc(-c2ccccc2)cc1)C(=O)OCC | 27.8% | 30.7% | 38.3% | 10.8% | 16.9% | -10.1% (active) | 76.2% | 36.6%
12 | COC(=O)c1c2c(n3ccccc13)C(=O)c1ccccc1C2=O | 73.4% | 68.1% | 84.6% | 40.9% | 42.5% | 27.9% | 88.3% | 49.7%
13 | CC1C(/C=N/NC(N)=S)C(C#N)(C#N)C1(C#N)C#N (stereo not drawn) | 84.6% | 110% | 98.3% | 95.8% | 97.1% | 105% | 105% | 97%
14 | COc1ccccc1C(=O)Nc1cccc(NC(=O)c2ccoc2C)c1 | 45.1% | 44% | -15.8% (active) | 28.2% | 24.6% | 15.3% | 67.2% | 21.1%
15 | CN(C)CCCC1(c2ccc(F)cc2)OCc2cc(-c3ccc4cc[nH]c4c3)ccc21 (stereo not drawn) | 75.8% | 87.7% | 14.7% | 17.2% | -4.23% (active) | -12.2% (active) | -61.6% (active) | 0.464% (active)
16 | CCOC(=O)c1c(C)nc2ccccc2c1/C=C/c1ccccc1 | 25.7% | 61.7% | 70.2% | 91.1% | 65.5% | 59.5% | 87.2% | 71.8%

Row | Compound | growth (T-47D breast) | growth (BT-549 breast) | growth (MDA-MB-435 melanoma) | growth (SW-620 colon) | growth (MCF7 breast) | growth (HCT-116 colon) | growth (HCC-2998 colon) | growth (KM12 colon)
17 | COC(=O)c1ccc(NC(=O)Nc2ccc(C(=O)OC)cc2)cc1 | 89% | 99% | 109% | 112% | 96.1% | 95.3% | 108% | 113%
18 | Cc1[nH]c(C2CC(c3ccc(C(F)(F)F)c(F)c3)=NN2c2ccccc2)c(C)c1C(=O)NCC(F)(F)F (stereo not drawn) | 65.9% | 103% | 98.1% | 99.1% | 56.5% | 82.4% | 96.5% | 87.5%
19 | NC1=Nc2cc(OCCCCN3Cc4ccccc4C3)c(OCC3CC3)cc2C12CCCC2 | -46.9% (active) | 82.2% | 5.33% (active) | 3.2% (active) | 10.6% | 11.3% | -58.2% (active) | 46.5%
20 | COc1ccc(/C=C2\CN(C(=O)C(Cl)Cl)C/C(=C\c3ccc(OC)cc3)C2=O)cc1 | 2.86% (active) | -19.3% (active) | -37.4% (active) | -41.5% (active) | -28.5% (active) | -70.2% (active) | -77% (active) | -70.3% (active)
21 | O=C(Nc1ncc(Cc2ccccc2)s1)c1ccc2c(c1)OCCCO2 | 18.1% | 48.8% | -34.2% (active) | 38.1% | 16.1% | 23% | 22% | 16.4%
22 | Oc1c(CN2CCOCC2)cc(COCc2ccccc2)c2cccnc12 | 10.4% | 36.4% | 46.8% | 28.9% | 9.26% (active) | 21.6% | 54.2% | 35.6%
23 | CCNC(=O)Oc1ccc(/C(=C(/CC)Cc2ccccc2)c2ccc(OCCN3CCCC3)cc2)cc1 | 68.3% | 100% | 102% | 99.6% | 35.9% | 72.1% | 91.3% | 98%
24 | NC(=O)c1c(NC(=O)c2cccc(C(F)(F)F)c2)sc2c1CCC(=O)C2 | -3.77% (active) | -28.2% (active) | -12.2% (active) | -12.4% (active) | 5.02% (active) | -28.2% (active) | 16.1% | 0.496% (active)
25 | CC1(C)CC[C@]23CC[C@]4(C)[C@H](CC[C@@H]5[C@@]6(C)C/C(=C/c7ccncc7)C(=O)C(C)(C)[C@@H]6CC[C@]54C)[C@H]2[C@H]1OC3 | 41.5% | 99.3% | 66.6% | 61.3% | 55.3% | 50% | 93% | 68.4%
26 | COc1cc(OC)c2sc(-c3ccc(-n4cncc4-c4cc(OC)c(OC)c(OC)c4)cc3)nc2c1 | 32.4% | 45.1% | 35.2% | 56.6% | 49.8% | 48.6% | 95.3% | 52.4%
27 | C=C(C)[C@@H]1CC[C@]2(C(N)=O)CC[C@]3(C)[C@H](CC[C@@H]4[C@@]5(C)CC[C@H](OCCC#N)C(C)(C)[C@@H]5CC[C@]43C)[C@@H]12 | 72.3% | 97.8% | 89.1% | 87% | 86.7% | 91% | 110% | 89.2%
28 | Cc1nc2c(=O)nc3s/c(=C\c4ccco4)c(=O)n3c2nc1C | 94.3% | 110% | 94.1% | 111% | 96.4% | 101% | 97.2% | 105%
29 | CN(C)c1ccc(-c2ccc3c(c2)c(-c2ccccc2)nc(=O)n3C)cn1 | 22.1% | 49.1% | -11.1% (active) | 26.3% | 18% | 22.1% | 78.2% | 43.2%
30 | Cc1cccc(-c2nc(Nc3ccc4ncsc4c3)c3ccccc3n2)n1 | 34.6% | 87.9% | 60.4% | 79.8% | 9.7% (active) | 77.4% | 116% | 63.1%
31 | COc1cc(-c2nc3sccn3c2-c2ccnc(NCCNS(=O)(=O)c3ccc(Cl)cc3)n2)ccc1F | 1.61% (active) | 30.9% | 9.48% (active) | 50.6% | 17.7% | 20.9% | 66.5% | 17%
